Compounds with a hit are over-represented: about 2.6% of the library has one in this group of screens.
GPR32 ag: qHTS for Agonists of Human Resolvin D1 Receptor DRV1. Probable G-protein coupled receptor 32 (Homo sapiens), O75388. CHO-K1 GPR32 beta-arrestin PathHunter luminescence, 90 min; zero percent set by DMSO-only wells. activation, % at 76.9 µM. actives 2.5% (n = 48,000);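 active = activation of at least 60% and not above a set upper limit, about 1 call in 100 departs from these limits; inconclusive = activation of 40% to 60%, or above that upper limit; inactive = activation under 40%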
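Step 1: seed CHO-K1 GPR32 beta-arrestin cells, 2,500/well, overnight at 37 °C. Step 2: add compounds, 90 min at 37 °C. Step 3: detection reagent, 1 h ambient, then luminescence.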
GALC G270D up: A Novel Cell-Based Assay to Identify Small Molecules for B -Galactocerebrosidase; AID 1159614, 2016; Potency, µM (top dose mostly 57.5 µM), most hits filed as activators; P54803; 145M-Twi-hGALC-G270D cells (Twitcher mouse brain line with human GALC G270D), HMU-beta-Gal fluorescence, 48 h; actives 0.1% (n = 45,000); note: nearly all actives have a fitted effect of over 65% in size
Target sequence (P54803 whole entry G286D): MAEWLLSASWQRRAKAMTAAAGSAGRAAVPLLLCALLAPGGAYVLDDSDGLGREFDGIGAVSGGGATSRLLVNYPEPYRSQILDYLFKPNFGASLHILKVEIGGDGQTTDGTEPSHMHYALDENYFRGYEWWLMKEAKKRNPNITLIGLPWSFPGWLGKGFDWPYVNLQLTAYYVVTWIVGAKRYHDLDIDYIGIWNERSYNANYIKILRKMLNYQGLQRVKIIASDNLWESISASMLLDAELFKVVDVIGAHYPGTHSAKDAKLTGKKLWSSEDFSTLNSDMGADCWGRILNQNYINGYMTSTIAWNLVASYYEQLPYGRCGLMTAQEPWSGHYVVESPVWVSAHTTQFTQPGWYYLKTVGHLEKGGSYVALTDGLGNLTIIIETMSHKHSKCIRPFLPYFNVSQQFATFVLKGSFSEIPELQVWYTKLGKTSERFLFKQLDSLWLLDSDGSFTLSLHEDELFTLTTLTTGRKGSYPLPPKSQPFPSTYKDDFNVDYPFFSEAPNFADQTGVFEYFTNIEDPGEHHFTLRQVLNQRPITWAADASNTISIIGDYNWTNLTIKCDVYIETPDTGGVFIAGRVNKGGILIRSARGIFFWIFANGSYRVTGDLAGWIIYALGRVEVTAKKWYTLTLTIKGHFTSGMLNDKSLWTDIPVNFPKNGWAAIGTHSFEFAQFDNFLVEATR
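Live 145M-Twi cells (Twitcher mouse brain-derived, GALC-null) stably expressing human GALC-G270D, with a wild-type GALC line, were compound-treated. Residual GALC activity was then read as fluorescence from 0.1 mM final HMU-β-gal at pH 5.2; higher signal means activation.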
GALK inhibitor: qHTS Assay for Inhibitors of Human Galactokinase (GALK): NCGC Sytravon Library Screen | P51570 | recombinant GALK, Kinase-Glo ATP luminescence, 1 h | Potency, µM (titrated, usually from 57.5 µM), most hits filed as inhibitors | 44,000 tested, under 10 active
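Compounds were pinned into ATP buffer, then GALK-galactose mix was added (final 5 nM enzyme, 35 uM ATP, 100 uM galactose, pH 8.0). After 1 h at room temperature, Kinase-Glo Plus was added and luminescence read.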
TSG101-PTAP inh: qHTS Validation Assay for Inhibitors of HIV-1 Budding by Blocking the Interaction of PTAP/TSG101: Sytravon Library Screen. Fluorescence polarization, FITC-PTAP peptide/Tsg101, 20 min. Potency, µM (doses to about 115 µM), actives largely listed as inhibitors. 44,000 tested, under 10 active. AID 1347069, 2019
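Read-out is FITC fluorescence polarization. Compounds were added to Tsg101 binding domain (10 uM final), then FITC-PTAP peptide (50 nM final), 20 min at r.t. Total S+P intensity flags fluorescent compounds.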
B2AR arrestin ag: qHTS assay of beta-arrestin-biased ligands of beta2-adrenergic receptor: NCGC Sytravon Library Screen; Beta-2 adrenergic receptor (Homo sapiens), P07550; HTLA Tango cells, beta-arrestin recruitment, luciferase luminescence, 18 h; Potency, µM (doses to about 46.1 µM), usual class: activators; 44,000 tested, under 10 active; AID 1347077, 2019
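Tango cells (recombinant beta2-AR, beta-arrestin, tTA-driven luciferase), 1500/well in DMEM 1% FBS, treated 18 h at 37 °C with compounds up to 46 µM; luciferin mix added, luminescence read after 15 min; %activity curves fitted and curve-classed.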
A number is an active result; . = inactive; ? = inconclusive; / = no result given; ! = not confirmed by another sample. Unless noted, calls come from the whole dose curve; as a rule, active = well fitted curve in the direction sought with a large enough effect; inconclusive = small, poorly fitted or top-dose-only effect, or another doubt; inactive = no such curve, though single readings can be large; an effect the other way counts as inactive or inconclusive.

SMILES | GPR32 ag | GALC G270D up | GALK inhibitor | TSG101-PTAP inh | B2AR arrestin ag
CCC(=O)C1=C(c2ccc(C)cc2)N(C(=O)CC)n2c(nnc2C2CCCCC2)S1 | . | . | . | . | .
Cc1ccc(-n2ncc3c(NCc4ccccc4)ncnc32)cc1Cl | 62 | . | . | . | .
CCN(c1cccc(C)c1)S(=O)(=O)c1ccc2[nH]cc(C(=O)NCCCOC)c(=O)c2c1 | 97 | . | . | . | .
Oc1c(C(c2ccc(Cl)cc2Cl)N2CCOCC2)sc2nc(-c3ccco3)nn12 (stereo unspecified) | 89.9 | . | . | . | .
Cc1cc(C)cc(-n2ccnc(NCc3ccc(F)cc3)c2=O)c1 | . | . | . | . | .
CN(C)CCN(Cc1ccsc1)c1ccccn1 | . | . | / | / | /
CSc1cccc(N2C(=O)N(Cc3ccc([N+](=O)[O-])cc3)c3ccccc3S2(=O)=O)c1 | . | . | . | . | .
COCCCNC(=O)c1sc2nc(C)c(C(=O)Nc3ccc(Cl)cc3)c(-c3ccc(Br)cc3)c2c1N | 64.1 | . | . | . | .
Cc1c(OCC(F)(F)F)ccnc1CS(=O)c1nc2ccccc2[nH]1 (stereo unspecified) | 60.4! | . | / | / | /
Cc1c(Cl)cccc1NC(=O)c1ccc2snnc2c1 | . | . | . | . | .
Cc1ccc(CNc2nccn(-c3cc(C)cc(C)c3)c2=O)cc1 | . | . | . | . | .
Cc1ccc(NC(=O)CSc2nc(C)c(Cc3ccccc3)c(=O)[nH]2)cc1 | 63 | . | . | . | .
Cn1nnnc1SCCNCc1ccc(OCc2ccccc2Cl)cc1 | . | . | . | . | .
Cc1cccc(OCC(=O)Nc2ccc3nc(Nc4cccc(Cl)c4)cc(C)c3c2)c1 | 103.0 | . | . | . | .
CCc1ccc(CNC(=O)CSc2cc(=O)n(C)c3ccc(Cl)cc23)cc1 | . | . | . | . | .
CCOc1ccc(Nc2oc(-c3ccc(COc4ccc(C)cc4)o3)nc2C#N)cc1 | 67.3 | . | . | . | .
COc1ccc(S(=O)(=O)c2c(SC)nn(CC(=O)Nc3ccc(C)c(Cl)c3)c2N)cc1 | 86 | . | . | . | .
NS(=O)(=O)c1cc2c(cc1Cl)CN(C1CCCCC1)C2=O | . | . | / | / | /
Cc1ccc(NS(=O)(=O)c2ccc3[nH]c4c(c3c2)CCCCCC4)cc1 | 101.7 | . | . | . | .
CCS(=O)(=O)N1CCc2cc(C(=O)Nc3cccc(C)c3C)ccc21 | . | . | . | . | .
CN(C)c1ccc(NC(=O)Cn2cc(S(=O)(=O)Cc3ccccc3Cl)c3ccccc32)cc1 | . | . | . | . | .
COc1ccc(CCCc2nnc(SCC(=O)Nc3ccc(OC)cc3)o2)cc1 | . | . | . | . | .
CCc1ccc(CNC(=O)c2sc3ncccc3c2-n2c(C)ccc2C)cc1 | . | . | . | . | .
Cc1cc(CCCOc2c(C)cc(-c3noc(C(F)(F)F)n3)cc2C)on1 | . | . | / | / | /
CCOC(=O)C(CC)N1CCN(Cc2ccc(F)cc2)C(=O)C1=O (stereo unspecified) | . | . | . | . | .
SMILES | GPR32 ag | GALC G270D up | GALK inhibitor | TSG101-PTAP inh | B2AR arrestin ag
Cc1cccc(CNC(=O)C2CCN(S(=O)(=O)c3ccc4c(c3)CCCN4C(=O)C3CCC3)CC2)c1 | . | . | . | . | .
CC(C)(C)c1ccc(C(=O)Nc2ccc(OCc3cc(=O)n4ccsc4n3)cc2)cc1 | 86.8 | . | . | . | .
CCc1ccc(NC(=O)c2cnn(-c3c(C)cccc3C)c2C2CCNCC2)cc1 | . | . | . | . | .
CCCN(C(=O)c1cc2c(=O)oc3ccccc3c2s1)c1ccccc1C | . | . | . | . | .
Cc1ccc(NS(=O)(=O)c2cn(C)c(C)n2)c(Br)c1 | . | . | . | . | .
COc1ccc(OC)c(NC(=O)CN(C)S(=O)(=O)c2ccc3[nH]c4c(c3c2)CCCC4)c1 | . | . | . | . | .
COc1cc(CNc2ccc3[nH]c(=O)[nH]c3c2)ccc1OCc1ccc(F)cc1Cl | . | . | . | . | .
COc1cc(NC(=O)CN(C)S(=O)(=O)c2ccc3[nH]c4c(c3c2)CCCC4)cc(OC)c1OC | 105.1 | . | . | . | .
Cc1ccc(OCC(=O)Nc2ccc3nc(SCC(=O)N(C)c4ccccc4)sc3c2)cc1 | . | . | . | . | .
COc1cc(CNCCSc2nnnn2C)ccc1OCc1ccccc1C | 73 | . | . | . | .
O=S(=O)(Nc1cccc(F)c1)c1ccc2[nH]c3c(c2c1)CCCCC3 | 61.6 | . | . | . | .
O=S(=O)(Nc1nc2n(n1)C(c1ccc(F)cc1)C=C(c1ccccc1)N2)c1ccc(Cl)cc1 (stereo unspecified) | ? | . | . | . | .
O=C(Cn1c(=O)oc2cc(S(=O)(=O)NC3CCCC3)ccc21)Nc1ccc(F)c(F)c1 | 91 | . | . | . | .
CN(C)c1ccc(Nc2ncnc3sc4c(c23)CCCC4)cc1 | . | . | . | . | .
Cc1cccc(-n2ncc3c(NC4CCCC4)ncnc32)c1 | 114.1 | . | . | . | .
COc1cccc(/C=C/c2nc(C#N)c(N3CCC(C(N)=O)CC3)o2)c1 | . | 25µM | . | . | .
COc1cc(NS(=O)(=O)c2ccc3[nH]c4c(c3c2)CCCCCC4)cc(OC)c1 | 101.9 | . | . | . | .
Cc1cc(C2CCCCC2)n(O)c(=O)c1 | 77 | . | / | / | /
COc1ccc(CCNc2oc(COc3ccc(Cl)cc3)nc2C#N)cc1OC | . | . | . | . | .
C[C@@H]1CCN(C(=O)[C@H](CCCN=C(N)N)NS(=O)(=O)c2cccc3c2NC[C@H](C)C3)[C@@H](C(=O)O)C1 | . | . | / | / | /
Cc1cc(C)cc(-n2ccnc2SCC(=O)Nc2ccc3c(c2)OCO3)c1 | . | . | . | . | .
COc1ccc(Nc2oc(-c3ccc(COc4ccc(OC)cc4)o3)nc2C#N)cc1 | 71.0 | . | . | . | .
Oc1cccc(Nc2nc(-c3ccccc3)nc3ccccc23)c1 | 61 | . | . | . | .
Cc1ccccc1NC(=O)Nc1ccc2nc(N3CCN(C)CC3)cc(C)c2c1 | . | . | . | . | .
COc1ccc(CCCc2nnc(SCC(=O)Nc3cccc(F)c3C)o2)cc1 | 66 | . | . | . | .
Cc1cccc(C(=O)NNc2ncnc3c2cnn3-c2ccc(C)cc2C)c1 | 113.2 | . | . | . | .
COc1ccc(-c2cc(C(F)(F)F)nc(SCC(=O)NC(C)c3ccccc3)n2)cc1 (stereo unspecified) | 106 | . | . | . | .
CCOc1ccc(CNC(=O)Cn2nc(N3CCN(c4ccccc4)CC3)ccc2=O)cc1 | . | . | . | . | .
O=C(NCCCN1CCN(c2cccc(Cl)c2)CC1)c1cnn(-c2ccc(F)cc2)c1-n1cccc1 | ? | . | . | . | .

Bioassay records as filed in PubChem.
